Source: PubChem (National Center for Advancing Translational Sciences (NCATS))
HCV inh: HCV inhibition | Huh7.5.1 HCVcc-Cre infection, luciferase reporter, 44 h | Potency, µM (doses to about 41.8 µM), inactives show at the highest dose activity change, negative = inhibition, hits mostly inhibitors | hit rate 3.4% among 340,000 | AID 651820; active = well fitted inhibition curve with a large enough effect; inconclusive = small, poorly fitted or top-dose-only effect, or another doubt; inactive = no such curve, though single readings can be large or run the other way
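Reporter virus HCVcc-Cre (~0.5 moi) infects cells exposed to compound; seeding density 1,000 cells/well with 4 h settling beforehand. Luminescence, 15 sec read, taken 44 h post-infection following a 15 min RT substrate incubation.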
Lassa entry inh: blocks Lassa virus binding to or entry into cells; Lassa virus pseudotype entry inhibition, cell reporter; hit rate 1.2% among 300,000; Potency, µM (titrated, usually from 37.9 µM), for the others: at the top dose activity change, negative = inhibition, most hits filed as inhibitors; AID 540256; calls by dose curve; tested in HEK293 cells; note: nearly all actives have a fitted effect of over 50% in size
Vaccinia mCherry: vaccinia inhibition (mCherry reporter). Vaccinia virus mCherry reporter infection, fluorescence. Potency, µM (titrated, usually from 36.5 µM), for inactives: top-dose activity change, negative = inhibition, hits mostly inhibitors. AID 720579. hit rate 0.63% among 310,000; calls by dose curve; tested in A549 cells; note: nearly all actives have a fitted effect of over 35% in size
Marburg entry inh: blocks Marburg virus binding to or entry into cells. Potency, µM (top dose mostly 37.8 µM), inactives show at the highest dose activity change, negative = inhibition, actives largely listed as inhibitors. hit rate 1.8% among 300,000. Marburg virus pseudotyped entry inhibition, cell reporter. AID 540276; calls by dose curve; tested in HEK293 cells
Vaccinia Venus: inhibitors of vaccinia virus (Venus reporter) | Vaccinia virus Venus reporter expression, fluorescence | Potency, µM (doses to about 36.5 µM), for inactives: at the top dose activity change, negative = inhibition, usual class: inhibitors | hit rate 0.46% among 330,000 | AID 720580; calls by dose curve; tested in A549 cells; note: nearly all actives have a fitted effect of over 30% in size
Active calls of the source: *; i = inactive; ? = inconclusive; nt = no result shown; [ ] = remark or other dose. Sampled rows, rich in hits. Any-hit rate of the full collection: about 4.6%. % is set by controls: 0 for no effect and ±100 for the full control effect; potency is the fitted concentration of half-maximal effect.

SMILES	HCV inh	Lassa entry inh	Vaccinia mCherry	Marburg entry inh	Vaccinia Venus
O=C(Nc1sc2c(c1C(=O)O)CCCCC2)c1cccs1	-8%	nt	-6%	nt	?
COc1cc(OC)c(OC)cc1/C=c1\[nH]c(=O)/c(=C/c2cc(OC)c(OC)cc2OC)[nH]c1=O	nt	nt	-11%	nt	-18%
Cc1c(NS(=O)(=O)c2ccc3c(c2)OCCO3)cccc1-c1nc2cccnc2s1	13µM*	nt	-17%	0%	-17%
Cc1ccc(NC(=O)C2CCCN(c3cnccn3)C2)cc1Cl (stereo not drawn)	nt	-5%[46.1 µM]	-6%	18%[46.1 µM]	-6%
CCOC(=O)c1ccc(NC(=O)CSc2nc(-c3ccc(F)cc3)cc(C(F)(F)F)c2C#N)cc1	nt	8%[46.1 µM]	?	3%[46.1 µM]	?
NC1(C(=O)O)CCCc2ccc(N(CCCl)CCCl)cc21 (stereo not drawn)	?	?	-17%	10µM*	3%
CCc1ccc2c(c1)CCCN2C(=O)c1ccccc1C(=O)O	10µM*	-6%	nt	?	nt
CCCCN(CCCC)CCNC(=O)c1cn(CC)c2ccc(S(=O)(=O)N3CCc4ccccc4C3)cc2c1=O	?	20%[46.1 µM]	?	-3%[46.1 µM]	-23%
C/C(=C\c1ccc(N(C)C)cc1)[N+](=O)[O-]	?	?	nt	5.2µM*	nt
O=C1CC(=O)OC(c2ccc([N+](=O)[O-])cc2)O1	nt	nt	13µM*	nt	13µM*
COc1cc(OC)c(NC(=O)c2c(C)oc3nc(C)nc(N4CCOCC4)c23)cc1Cl	nt	?	i	nt	-10%
Nc1ccc(-c2nc3ccc(-c4nc5ccccc5o4)cc3[nH]2)cc1	?	-29%	-10%	7.1µM*	-5%
CCC(C)NC(=O)CSc1nnc(-c2cc(-c3cccs3)nc3ccccc23)o1 (stereo not drawn)	0%	-8%	nt	-7%	2.8µM*
COc1ccc(N2CCN(c3nc4c(c(=O)n(C)c(=O)n4C)n3Cc3ccccc3)CC2)cc1	11µM*	8.9µM*	-15%[1.46 µM]	10µM*	?
Cc1cc(N2CCCC2=O)cc(C)c1S(=O)(=O)NCCOc1ccc(C(C)(C)C)cc1	11µM*	12µM*	?	?	?
COc1ccc(C=NNc2nc3ccccc3s2)cc1	8%	?	?	7.1µM*	6%
OCCOc1ccccc1	27%	nt	14%	nt	-2%
O=C(/C=C/c1ccccc1)c1ccc2c(c1)OCO2	5%	nt	nt	nt	nt
CSc1ccc(/C=C2\C=C(C(O)c3ccc(SC)cc3)c3ccccc32)cc1 (stereo not drawn)	nt	nt	-13%	nt	?
Nc1nc(SCc2ccc(Cl)cc2Cl)nc2nc3c(cc12)CCCC3	8.9µM*	?	?	?	?
COc1ccc(NS(=O)(=O)c2ccc(-n3cccn3)cc2)cc1OC	nt	-17%[46.1 µM]	-12%	nt	?
COC(=O)C1(Cc2cc(-c3ccc(Cl)cc3)no2)CCN(C(=O)OC(C)(C)C)CC1	1µM*	nt	i	nt	-21%
CCOC(=O)c1c(-c2ccc(OC)cc2)oc2ccc(OC(=O)N(C)C)cc12	0.32µM*	?	nt	18µM*	nt
NC(=O)CSc1nnc(-c2cc(-c3cccs3)nc3ccccc23)o1	?	-25%	?	-19%	1.6µM*
Cc1ccc2cccc(NS(=O)(=O)c3ccccc3)c2n1	-5%	?	-5%	1.4µM*	-16%
SMILES	HCV inh	Lassa entry inh	Vaccinia mCherry	Marburg entry inh	Vaccinia Venus
OC(CN1C2=NCCCN2c2ccccc21)c1ccc2c(c1)OCO2 (stereo not drawn)	1%	4%	nt	-13%	0%
O=C(CSc1nnc(-c2ccccc2)n1Cc1ccco1)Nc1ccc(S(=O)(=O)N2CCCC2)cc1	14µM*	?	nt	?	nt
CC[N+](C)(C)CC/C=C1/c2ccccc2Sc2ccc(Cl)cc21	-13%	8%	i	-20%[14.2 µM]	-5%
Cc1ccc2c(C)nc(Nc3nc(CSc4nnnn4-c4ccccc4)cc(=O)[nH]3)nc2c1	11µM*	?	?	-2%	?
COCCCNC(=O)c1c(NC(=O)Cc2coc3cc(C)ccc23)sc2c1CCCC2	nt	?	-8%	?	-2%
C=CCNc1nc(-c2ccccc2)c(C(=O)OCC)cc1C#N	?	?	-18%	?	-26%
CCCCC(c1nnnn1CS(=O)(=O)c1ccc(C)cc1)N1CCN(c2ccccc2)CC1 (stereo not drawn)	0%	?	-22%	14µM*	-19%
COc1ccc(CN2CCN(S(=O)(=O)c3ccc(F)cc3)CC2)cc1OC	-24%	-24%	-9%	-1%	-17%
COC(=O)c1ccc(S(=O)(=O)N2CCCN(Cc3ccc(F)cc3)CC2)n1C	11µM*	nt	nt	nt	nt
Cc1cc(C(=O)CN2C(=O)C(=O)N(Cc3ccccc3)C2=O)c(C)n1CC1COc2ccccc2O1 (stereo not drawn)	11µM*	-28%	?	?	-8%
COc1ccc(N=C2S/C(=C\c3ccc(C)s3)C(=O)N2CC(C)C)cc1	7%	6%	-5%	-17%	0%
C#CCCCO/N=C1\C[C@@H](O)[C@@H](O)[C@@H]2[C@@H]3C(=O)N(C(C)(C)C)C(=O)[C@@H]3CC[C@H]12	nt	nt	nt	12%[14.2 µM]	nt
O=C(CSc1ncnc2sc3c(c12)CCCC3)c1ccco1	?	-27%	nt	?	?
COc1ccc(NC(=O)CCc2c(C)nn(-c3ccc(N4CCCC4)nn3)c2C)cc1Cl	nt	?	-16%	nt	-6%
C=CCc1ccccc1OCC(O)CN1CCN(c2ccccc2OC)CC1 (stereo not drawn)	?	?	?	?	-13%
CCOc1ccc(-c2cc(C(=O)Nc3ccc(NC(C)=O)cc3)no2)cc1	nt	9%[46.1 µM]	-19%	8%[46.1 µM]	-8%
CC1CC2=C(NC(=S)NC2c2cccc(F)c2)/C(=C/c2cccc(F)c2)C1 (stereo not drawn)	10µM*	nt	?	?	?
Cc1cc(C)n(-c2nc3cc(Cl)c(Cl)cc3nc2Nc2ccc(F)cc2C)n1	nt	6%[46.1 µM]	1%	7%[46.1 µM]	-10%
C[C@H]1CC[C@H]2C(=O)N(Cc3ccc(Cl)cc3)C[C@@H](O)CN2[C@H]1c1ccc(Br)cc1	nt	nt	nt	-7%[14.2 µM]	nt
O=C(CC1N=C2c3ccccc3N=C(SCC(=O)Nc3cccc(C(F)(F)F)c3)N2C1=O)NCc1cccs1 (stereo not drawn)	nt	1%[46.1 µM]	7%	?	1%
O=Cc1c(Cl)nc2ccccn2c1=O	10µM*	?	-24%	?	-13%
O=C(NCc1ccccc1F)C(=O)NCC(c1cccs1)S(=O)(=O)c1cccs1 (stereo not drawn)	nt	-10%[46.1 µM]	-13%	nt	-7%
COCCNC(=O)c1ccc(-c2nc(CS(=O)(=O)c3ccccc3)c(C)o2)cc1	nt	-3%[46.1 µM]	-11%	nt	3%
CCCNC(=O)CCC(=O)N1Cc2cccc(OC)c2Oc2ncccc21	nt	?	-13%	nt	-10%
CCN(CCNC(=O)Nc1ccc(Cl)cc1)c1ccccc1	14µM*	16µM*	nt	?	?
Cc1ccc(S(=O)(=O)Nc2ccc3nc(-c4cccn4C)[nH]c3c2)cc1	11µM*	?	-24%	?	-16%
C[C@@H]1CCc2cc(F)cc3c(O)c(C(=O)NC[C@H]4CCCO4)c(=O)n1c23	nt	nt	nt	-22%[46.1 µM]	nt
